# Reference: PubChem BioAssay AID1508649 (National Center for Advancing Translational Sciences (NCATS), 2021)
# The whole screen tested about 43,000 compounds, of which about 830 (1.9%) were called active. Not shown: some 30% with an inconclusive outcome. The entries come from a sample that favours actives as a whole. Unmarked numbers belong to inactive results. How the source made its calls: active means clear falling dose curves in both reporters; inconclusive means both reporters move, but less clearly or upward; inactive means either reporter flat; the % is the NLuc reporter signal.
# Experiment: Cell-based coincidence reporter assay to measure PMP22 gene transcription in S16 Pmp22-F2sN cells - Primary screen
# Conditions: S16 Pmp22-F2sN Schwann cells (luciferase reporters placed in the Pmp22 gene), FLuc/NLuc coincidence luminescence, 24 h; series mostly up to 57.5 µM; activity change, negative = inhibition: at the top concentration
# Source text: Assay Provider: Jim Inglese Ph.D. National Center for Advancing Translational Science, National Institutes of Health, Rockville, MD CMT is a heterogeneous group of neurological disorders that affect approximately 1 in 2,500 people. In particular, the most common form of CMT, CMT1A is genetically linked to the duplication of the PMP22 gene which leads to Schwann cell overexpression, thus manifesting itself as a typical case of dose-sensitive diseases. To identify small molecule compounds that can mediate the expression of PMP22 we developed a phenotypic assay screening strategy by utilizing genome editing techniques to construct Schwann cell lines containing novel reporter technology to monitor the transcriptional or translational regulation of PMP22. For high sensitivity we use a bioluminescent reporter system embedded in the 3' UTR of the PMP22 gene (S16(c9) Pmp22-F2sN) to identify compounds that inhibit gene expression. […] We can further discriminate the effect of all transcriptionally active molecules on PMP22 translation or stability with an assay that incorporates a short NLuc peptide (HiBiT) at the C-terminus of expressed PMP22 (S16(f8) PMP22-HiBiT) allowing alpha complementation and luminescence detection of membrane-associated PMP22 protein. These assays were screened against the NCATS Sytravon Library Collection. Miniaturization of these assays to 1536-well plate format for quantitative high throughput screening (qHTS) yielded rich data sets immediately from the qHTS assay (S16(c9) Pmp22-F2sN), when compared with data from a cell viability assay (Cell TiterGlo) to identify compounds that decreased the output signals through cellular toxicity to streamline the selection process of actives for subsequent characterization using the HiBiT assay (S16(f8) PMP22-HiBiT).
# Cell-based coincidence reporter assay to measure PMP22 gene transcription in S16 Pmp22-F2sN cells PROTOCOL TABLE (format as described by Inglese J, Shamu CE and Guy RK. 2007) SEQUENCE No. (e.g., 1, 2, 3, etc.); […] (e.g., Cells, Incubation, Reagent, etc.); VALUE and DESCRIPTION. 1. Cells. Add 500-1,000 cells in 4 uL in growth media (DMEM High Glucose, No Phenol Red media + 10% heat-inactivated FBS + 1% Pen/Strep supplemented media) per well into Greiner 1536-well white/solid bottom high base, TC-treated plates. 2. Compounds. Library compounds and controls added at 23nL per well, transferred by Pin Tool. 3. Incubation. Incubate plates at 37C, 5% CO2, 95% RH for 24 h. 4. Reagent. Add 3.5uL Nano-Glo Dual-Luciferase Reporter Assay System reagent 1: Lysis and FLuc reagent per well of Greiner 1536-well plates. 5. Incubation. Incubate plates at room temperature for 10 min., protect from light. 6. Detector. FLuc luminescence measured using CCD-based camera (Viewlux). 7. Reagent. Add 3.5uL Nano-Glo Dual-Luciferase Reporter Assay System reagent 2: Stop&Glo reagent per well of Greiner 1536-well plates. 8. Incubation. Incubate plates at room temperature for 10 min., protect from light. 9. Detector. NLuc luminescence measured using CCD-based camera (Viewlux). NOTES (numbers refer to Sequence numbers above; values are from representative experiments) 6. Luminescence Read #1 (FLuc): Clear filter; Exposure = 10 sec, Gain = High, Speed = Slow, Binning = 2X 9. Luminescence Read #2 (NLuc): Clear filter; Exposure = 1 sec, Gain = High, Speed = Slow, Binning = 2X REFERENCES: 1. Inglese J, Shamu CE and Guy RK, Reporting data from high throughput screening of small molecule libraries, Nature Chemical Biology, 2007, 3(8): 438-441. doi.org/10.1038/nchembio0807-438 2. Yasgar A, Shinn P, Jadhav A, Auld DS, Michael S, Zheng W, Austin CP, Inglese J and Simeonov A, Compound Management for Quantitative High-Throughput Screening. J. Assoc. Lab. Auto., 2008, 13: 79-89. doi: 10.1016/j.jala.2007.12.004
# On the % scale 0 is the no-effect control and ±100 the full control effect; potency means the concentration at half of the fitted maximal effect.
Compound,"activity change, negative = inhibition [%]",Potency
Cc1ccc(Cn2c(C)c3cnn(CC(=O)NCc4ccccc4)c(=O)c3c2C)cc1,–,8.43 µM (active)
CCCn1c2ccccc2c2cnn(CC(=O)N3CCCC(C(=O)OCC)C3)c(=O)c21 (configuration not stated),-19.6,–
CC(CNC(=O)c1nnc(Cc2cccc(F)c2)o1)c1ccccc1 (configuration not stated),-15.6,–
Cc1ccc(CCNC(=O)c2nnc(Cc3cccc(F)c3)o2)cc1,-14.3,–
COc1ccc(CNC(=O)C2=Cc3cccc(OC)c3OC2)cc1OC,3.11,–
Cc1ccc2nc(COc3cccc(NC(=O)Nc4ccc(C)c(Cl)c4)c3)cc(=O)n2c1,-3.59,–
Cc1nnc(SCC(=O)NCc2ccccc2Cl)c2nn(-c3ccccc3)c(C)c12,–,14.1 µM (active)
CCOC(=O)c1oc2ccc(S(=O)(=O)n3nc(-c4ccccc4OC)cc3N)cc2c1C,–,14.4 µM (active)
COc1cccc(C(=O)N(Cc2cccc(Cl)c2)Cc2ccco2)c1,-23.2,–
CCOC(=O)c1sc(NC(=O)/C=C/c2ccc(C(C)C)cc2)c(C(=O)OCC)c1C,-30.7,–
CCCN(CCC)CCCNC(=O)Cn1ncc2c3ccccc3n(Cc3ccccc3)c2c1=O,-19.1,–
COc1ccc(NS(=O)(=O)c2cc3c(cc2C)N(C(C)=O)CCO3)cc1,-6.59,–
COc1ccc(-c2cc(C(=O)NCc3cc(OC)c(OC)c(OC)c3)[nH]n2)cc1,-8.61,–
COc1ccc(CCNc2nc(-c3ccc(F)cc3)cc(C(F)(F)F)n2)cc1OC,-5.08,–
CCOc1ccc(NC(=O)c2c(NC(=O)Cc3ccccc3)sc3c2CCC(C)C3)cc1 (configuration not stated),–,18.9 µM (active)
O=C(CC1Oc2ccccc2NC1=O)NCc1ccc(F)cc1 (configuration not stated),-7.34,–
COc1cc(C(=O)N2CCC(c3ccncc3)CC2)cc(OC)c1OC,-7.79,–
CCc1ccc(NC(=O)c2cc(S(=O)(=O)N3CCCC(C)C3)cn2C)cc1 (configuration not stated),-12.6,–
CCOC(=O)c1ccc(NC(=O)C2CC(=O)NC(=Nc3ccc(C)c(C)c3)S2)cc1 (configuration not stated),-24.1,–
Cc1ccc(OCCSc2nc3ccc(NC(=O)COc4ccc(C)cc4)cc3s2)cc1,–,8.91 µM (active)
COc1cc(C)ccc1OCCSc1nc2ccc(NC(=O)c3ccc(C)cc3)cc2s1,-8.04,–
COc1ccccc1CCNC(=O)c1cccn1-c1nnc(N2CCCCC2)s1,-23.5,–
COc1ccc(N2CCN(Cc3nc4c(c(=O)[nH]c(=O)n4C)n3Cc3ccc(Cl)cc3)CC2)cc1,-16.2,–
CCOC(=O)c1ccc(NC2=CC(c3ccc(OCC)cc3)N(c3ccc(C(=O)OCC)cc3)C2=O)cc1 (configuration not stated),-0.625,–
CCn1c(=O)c2cc(C(=O)NCCc3ccc(Cl)cc3)sc2c2ccccc21,-26.8,–
CCOC(=O)c1scc(-c2ccccc2)c1S(=O)(=O)Nc1ccccc1F,-0.485,–

Compound,"activity change, negative = inhibition [%]",Potency
Cc1cc(C)cc(NC(=O)Cc2csc(C)n2)c1,-1.79,–
CC(=O)N1CCCc2cc(S(=O)(=O)N3CCCC(C(=O)NCc4ccc(Cl)cc4)C3)ccc21 (configuration not stated),-50.4,–
CCCS(=O)(=O)c1ncc(Cl)c(C(=O)Nc2scc(-c3ccccc3)c2C(=O)OCC)n1,–,5.97 µM (active)
CCC(C(=O)Nc1cccc(-c2nc3cccnc3s2)c1C)c1ccccc1 (configuration not stated),-37.5,–
COc1ccc(NC(C)=O)cc1NC(=O)CN1CCN(c2ccc(F)cc2)CC1,4.65,–
COc1ccccc1-c1cc2nc(C)c(CCC(=O)O)c(C)n2n1,27.9,–
CCOC(=O)C1CCN(c2ncnc3c2c(-c2ccccc2)cn3-c2cccc(C)c2)CC1,29.9,–
CCC(=O)Nc1ccc(C)cc1-c1nc2ccccc2n(Cc2ccccc2)c1=O,1.15,–
CC(=O)Nc1cc(C(=O)NCc2ccc(F)cc2)ccc1Sc1ccc(F)cc1,-18.1,–
CCOC(=O)c1ccc(NC(=O)Cn2c(=O)n(-c3ccc(C)cc3)c(=O)c3c2cnn3C)cc1,3.69,–
COc1ccc(N2CC(C(=O)NCCS(=O)(=O)N3CCN(c4ccccc4)CC3)CC2=O)cc1 (configuration not stated),5.34,–
CCOc1ccc(NC(=O)C2CCN(S(=O)(=O)c3cc(-c4noc(C)n4)ccc3C)CC2)cc1,-42.5,–
CC1CCN(CCCNC(=O)CN2C(=O)CSc3ccc(S(=O)(=O)N4CCCCC4)cc32)CC1,-33,–
O=C(CN1C(=O)CCn2nc(-c3ccccc3)cc21)NCc1ccccc1,-8.68,–
Cc1ccc(F)cc1NC(=O)CCSc1nc(-c2ccco2)cc(C(F)(F)F)n1,9.36,–
CCC(=O)N1CCc2cc(Br)cc(S(=O)(=O)CCC(=O)N3CCN(c4ccc(F)cc4)CC3)c21,-7.19,–
CCC1=Nc2cc(C(=O)NCCCOC(C)C)ccc2Sc2ccc(C)cc21,–,8.54 µM (active)
Cc1ccc(C(=O)N2c3ncnn3C3(CCCCC3)[C@@H]3CCCC[C@@H]32)cc1,-3.73,–
Cc1ccc2ncc(C(=O)Nc3ccc(OC(F)(F)F)cc3)c(=O)n2c1,-9.44,–
COc1ccccc1-c1cc(C(F)(F)F)nc(S(=O)(=O)CCCC(=O)Nc2ccc(F)cc2F)n1,–,11.3 µM (active)
O=C(c1ccc2c(c1)N(Cc1ccccc1F)C(=O)c1ccccc1S2(=O)=O)N1CCOCC1,-4.6,–
Cc1c(Cl)cccc1NC(=O)N1CCN(C(=O)c2nsc3ccccc23)CC1,6.76,–
COc1ccc(C(=O)COC(=O)CCCC(=O)Nc2cc(C(F)(F)F)ccc2Cl)cc1,3.27,–
Cc1cccc(Nc2cc(C)nc(-n3nc(C)cc3C)n2)c1,–,9.15 µM (active)
COc1cccc(N2CCN(S(=O)(=O)c3ccc4c(c3)CCCN4C(C)=O)CC2)c1,-20.8,–
Cc1noc(/C=C/N(C)C)c1S(=O)(=O)N1CCCC(C(=O)Nc2cccc(F)c2)C1 (configuration not stated),-12.4,–
